Only some compounds are listed: those with a hit (about 2.3% of all), similar ones and a draw of the others.
Gli-Sufu block = antagonists of Gli-Sufu signaling | inhibition, % at 5 µM | hit rate 0.74% among 340,000 | Sufu-KO-LIGHT fibroblasts, Gli luciferase reporter luminescence;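 active means inhibition above about 55%, limit read from the data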;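 further: 0% = DMSO-treated cells and 100% = wells with medium but no cells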
aSyn UTR inh = 5' untranslated region of α-synuclein, MLPCN primary screen; alpha-synuclein 5'UTR reporter, inhibitor activity; inhibition, % (tested at 7.5 µM); hit rate 0.82% among 300,000; AID 1813; in the data active means inhibition above about 60%; inconclusive means no clear call, values can overlap the other calls;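 further: H4 neuroglioblastoma cells stably carrying SNCA 5'UTR luciferase fusion; 0% = DMSO wells and 100% = positive control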
H9c2 TAG inh = triacylglycerol accumulation inhibition | H9c2 cells, Nile Red lipid (TAG) fluorescence; cells loaded with 200 µM oleic acid | inhibition, % at 12.5 µM | hit rate 0.66% among 230,000 | AID 651582;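 active means pattern-corrected inhibition of lipid staining of at least 50% with the nuclear-stain viability signal not falling by more than 50%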;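 further: 0% = DMSO wells and 100% = triacsin C control wells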
Shn3 inh set2 = inhibitors of Schnurri-3 3'UTR reporter in osteoblasts; Clone20 osteoblast Shn3 3'UTR firefly luciferase, 24 h; inhibition, % at 12.5 µM; hit rate 0.52% among 360,000; AID 588674;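 active means mean inhibition of at least 75% with every replicate also reaching 75%; inconclusive means mean inhibition at least 75% but some replicate below; inactive means mean inhibition below 75%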;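 further: 0% = median of neutral control wells and 100% = pilot-screen positive control compound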
697 NFkB inh = inhibitors of the PMA/ionomycin-induced NF-kB reporter in 697 B cells; 697 B-cell NF-kB luciferase reporter, 16 h; inhibition, % at 4 µM; hit rate 0.33% among 330,000; AID 435022; in the data active means inhibition above about 35%
Jurkat NFkB inh = inhibitors of the PMA/ionomycin-induced NF-kB reporter in Jurkat cells | PMA/ionomycin-induced NF-kB luciferase reporter, luminescence | inhibition, % at 4 µM | hit rate 0.53% among 330,000 | AID 435003; in the data active means inhibition above about 50%
Gli antag conf = Gli-SUFU antagonism confirmation, single concentration | shares compounds with Gli-Sufu block | Sufu-KO-LIGHT cells, Gli luciferase reporter, luminescence | inhibition, % at 5 µM | hit rate 40% among 2,500 | AID 602428;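 active means mean inhibition at 5 µM reaching about 45%, limit read from the data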;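 further: plate controls were DMSO-treated cells for no effect and wells lacking cells for full effect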
Gli cytotox = cytotoxic in Gli-SUFU antagonist counter-screen. cytotoxicity, % at 5 µM. shares compounds with Gli-Sufu block. hit rate 32% among 2,500. Sufu-KO-LIGHT cells cytotoxicity, ATP luminescence;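 active means mean cytotoxicity at 5 µM above about 25%, limit read from the data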;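 further: cells exposed to compound overnight for roughly 16 to 18 hours; plate controls were DMSO wells with cells for no effect and medium without cells for full effect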
Wnt3a cs = counter-screen for Gli-SUFU antagonists: Wnt3a reporter inhibition | inhibition, % at 6.25 µM | shares compounds with Gli-Sufu block | Wnt-LIGHT cells, Wnt3a-driven luciferase reporter, luminescence | AID 651995 | hit rate 20% among 2,500;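 active means mean inhibition above about 25%, limit read from the data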
Starred values were filed as active, the others as inactive; ? = inconclusive; · = no result shown; ! = a repeat was not active.

SMILES	Gli-Sufu block	aSyn UTR inh	H9c2 TAG inh	Shn3 inh set2	697 NFkB inh	Jurkat NFkB inh	Gli antag conf	Gli cytotox	Wnt3a cs
Cc1ccc(CNC(=O)C2CCC(=O)N(Cc3ccccc3F)C2)s1 (stereo not drawn)	16	0	·	-25	-12	-20	·	·	·
Cc1cc(C)nc(CCNC(=O)CC2C(=O)NCCN2Cc2ccccc2)n1 (stereo not drawn)	52	-4	·	-8	-7	4	21	-4	2
CN(Cc1ccccc1)C(=O)COC(=O)CCC(=O)c1ccc(F)cc1	5	·	-4	-6	-9	-5	·	·	·
COc1ccc2cc([C@@H](C)C(=O)O)ccc2c1	53	·	-8	-2	-12	-14	16	6	-38
CCOc1ccc2nc(NC(=O)CSc3nnnn3C3CCCCC3)sc2c1	71*	22	·	-5	11	7	6	11	-84
COC(=O)c1ccc(C(=O)OC)c(NC(=O)CSc2nnc(-c3ccccc3Cl)o2)c1	98*	-4	13	7	6	-10	10	17	-14
O=C(N/N=C/c1c(O)ccc2ccccc12)c1ccc(CO)nc1	17	51	·	82	-11	35	·	·	·
CC(=O)c1c(C)[nH]c(C(=O)OCC(=O)Nc2cccc(S(=O)(=O)N3CCCC3)c2)c1C	58*	-44	·	79	-17	46	53*	14	-20
COc1ccc(NC(=S)N2CCC(Cc3ccccc3)CC2)cc1	62*	·	10	32	21	-6	45	10	13
CCN(CC)S(=O)(=O)c1ccc(N2CCN(c3ccccc3OC)CC2)c(N)c1	66*	-32	·	76	2	16	78*	28*	32*
Nc1nc2ccccc2n1/N=C/c1ccc([N+](=O)[O-])s1	54	83*	·	29	-28	19	53*	19	-118
O=C(NC1CCSC1=O)c1ccc(Oc2cccc(C(F)(F)F)c2)nc1 (stereo not drawn)	33	8	-1	38	-5	-9	·	·	·
Cc1ccc2[nH]c3c(N4CCN(Cc5ccccc5)CC4)ncnc3c2c1	53	-20	-107	90*	22	15	53*	37*	-5
COc1cccc(CNC(=O)C(NS(=O)(=O)c2ccc3c(c2)CCN3C(C)=O)C(C)C)c1 (stereo not drawn)	61*	-32	·	-24	-11	-6	-3	24	-31
Cc1ccc(-c2nnc(NC(=O)c3ccco3)o2)c(C)c1	73*	-12	3	-24	-34	-8	4	13	-15
COc1ccc(N(CC(=O)NCCSCc2ccc(C)cc2)S(=O)(=O)c2ccccc2)cc1	95*	9	-8	37	-35	19	17	6	-20
COc1cc(NC(c2ccccc2)c2ccccc2)cc(OC)c1OC	51	15	-5	24	14	-13	23	15	9
CN(C)C(/C=C/Nc1ccc(C#N)cc1)=C(C#N)C#N	-2	-16	·	25	3	-16	·	·	·
COc1ccc(S(=O)(=O)N2CCC(C)CC2)cc1OC	7	1	·	0	0	0	·	·	·
COc1nnc(-c2ccc(N3CCCCC3)c(N)c2)c2ccccc12	53	-46	-29	74	-59	-13	59*	19	-36
O=C(O)c1ccc(-c2ccc(O)c(F)c2)cc1	53	15	6	-8	9	-8	18	-4	-7
O=C(CCc1nc2sc3c(c2c(=O)[nH]1)CCCC3)Nc1cccc(Cl)c1	70*	1	1	-13	-1	-3	27	6	-11
N#C/C(=N\Nc1ccc(Cl)cc1)C(N)=S	60*	-19	-6	11	-72	-14	59*	12	32*
COc1ccc(CN2CCN(Cc3cccc(Oc4ccccc4)c3)CC2)c(OC)c1OC	51	1	·	14	-7	-15	25	26*	-46
Cc1cccc(C)c1NC1=C(Cl)C(=O)OC1OC(C)C (stereo not drawn)	52	8	·	5	-7	-2	19	-6	11
SMILES	Gli-Sufu block	aSyn UTR inh	H9c2 TAG inh	Shn3 inh set2	697 NFkB inh	Jurkat NFkB inh	Gli antag conf	Gli cytotox	Wnt3a cs
CCOc1ccc(C(=O)Oc2cc(C)[nH]c(=O)c2[N+](=O)[O-])cc1OCC	-2	17	·	-6	0	2	·	·	·
NNC(=O)c1cc2ccccc2cc1O	61*	20	3	50	-13	-21	72*	6	83*
CCC(NC(=O)NCc1ccccc1)(C(F)(F)F)C(F)(F)F	52	2	·	-9	-16	-6	9	27*	-12
COc1ccc(-c2cc(C)no2)cc1S(=O)(=O)N(C)c1ccc(C)c(C)c1	12	28	·	40	-32	2	·	·	·
COc1ccc(CCNC(=S)NC(=O)c2cc(OC)c(OC)c(OC)c2)cc1OC	50	1	-12	25	-6	8	18	9	2
CC(=O)Nc1cccc(OCc2ccc([N+](=O)[O-])cc2)c1	·	·	-6	-24	·	·	·	·	·
Cc1ccc(NC(=O)COc2ccccc2C(N)=O)cc1S(=O)(=O)N1CCCCCC1	50	·	-37	72	-5	30	48*	28*	-13
C#CCN(C#N)c1nc(NCC)nc(NC(C)C)n1	0	33	·	6	8	-11	·	·	·
NC(=O)c1ccccc1N/C=C/C(=O)c1ccco1	7	-97	7	-46	-50	-59	·	·	·
CCOc1cc(CN2CCN(CCc3ccccc3)C(CCO)C2)ccc1OC (stereo not drawn)	61*	7	-3	7	6	15	14	5	-19
c1ccc(-c2csc(NC3=NCCCCC3)n2)cc1	-10	-99	-10	-15	-47	-36	·	·	·
Cc1cc(C(C)(C)C)ccc1OCCn1ccnc1	55*	-5	0	25	-15	7	30	6	-10
COC(=O)C1(NC(=O)NC23CC4CC(CC(C4)C2)C3)CCCCC1	5	19	-3	0	11	2	·	·	·
Cc1c(NC(=S)NC(NC(=O)C(C)(C)C)C(Cl)(Cl)Cl)c(=O)n(-c2ccccc2)n1C (stereo not drawn)	51	11	·	-16	2	-9	25	1	6
O=[N+]([O-])c1ccc(N/N=C/c2sc(N3CCOCC3)nc2-c2ccccc2)c(S(=O)(=O)Nc2ccccc2Cl)c1	69*	·	·	87*	·	·	81*	12	60*
O=C(/C=C/c1ccc(S(=O)(=O)N2CCOCC2)cc1)NCc1ccccc1F	52	·	-8	19	-34	3	33	9	-5

Screening results as filed in PubChem.
